Compounds without any hit were thinned out: in the full panel of roughly 83,000, 20% have a hit.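 Assay: single dose, 48 h. Readout: percent growth (0 = no net growth; negative = cell death). Active: <10.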 Unmarked numbers belong to inactive results. Calls of active or inactive are those of the source.
Legend:
Assay in all cases: NCI-60 one-dose screen, 48 h (100 = growth as untreated, 0 = no growth, -100 = all killed)
Details in all cases: 10 µM
HCT-15 colon = system: HCT-15 colon
HT29 colon = system: HT29 colon
SNB-75 CNS = system: SNB-75 CNS
SNB-19 CNS = system: SNB-19 CNS
U251 CNS = system: U251 CNS
PC-3 prostate = system: PC-3 prostate
SK-MEL-5 melanoma = system: SK-MEL-5 melanoma
UACC-62 melanoma = system: UACC-62 melanoma
LOX IMVI melanoma = system: LOX IMVI melanoma
SK-MEL-28 melanoma = system: SK-MEL-28 melanoma

Compound | growth (HCT-15 colon) | growth (HT29 colon) | growth (SNB-75 CNS) | growth (SNB-19 CNS) | growth (U251 CNS) | growth (PC-3 prostate) | growth (SK-MEL-5 melanoma) | growth (UACC-62 melanoma) | growth (LOX IMVI melanoma) | growth (SK-MEL-28 melanoma)
Cc1ccc2nc3[nH]c(=O)[nH]c(=O)c3c(N)c2c1 | 84% | 83.3% | 90% | 86.2% | 89.1% | 85.6% | 84% | 47.3% | 75.2% | 98.3%
N#Cc1c(-c2ccccc2)nc(SCC(=O)N2CCOCC2)[nH]c1=O | 103% | 106% | 61.4% | 111% | 105% | 98.1% | 102% | 100% | 91.9% | 114%
COc1ccc(/C=C2\CCC3C(CCCC34OCCO4)C2=O)cc1 (stereo not given) | 66.2% | 80.1% | 105% | 90.1% | 99.2% | 86.4% | 87.3% | 81% | 80.8% | 95.1%
c1ccc(C2CCCCC2)c(OCCCCCN2CCNCC2)c1 | -34.7% (active) | 3.84% (active) | 48.3% | 71.1% | 26.1% | 43.6% | 16.5% | -51.3% (active) | -35% (active) | -15.8% (active)
COc1ccccc1NC1=C(N2CCCCC2)C(=O)c2ccccc2C1=O | 86.1% | 70.6% | 71.1% | 90.2% | 84.5% | 33.5% | 69% | 81.4% | 86.8% | 96.1%
N#CC1C=Cc2c(ccc3ccccc23)N1C(=O)c1ccccc1 (stereo not given) | 20.6% | 8.15% (active) | 22% | 43.3% | 24% | 32.6% | 12.7% | 37.7% | 27.5% | 48.9%
COc1ccc(-c2nc(-c3ccccc3)c(-c3ccccc3)[nH]2)cc1OC1CCCC1 | 19.8% | 35.5% | 70.5% | 66.4% | 39.1% | 50.1% | 67.7% | 57% | 24.3% | 79.4%
CCOC(=O)c1cc2c(n1Cc1cc(OC)cc(OC)c1)-c1oncc1CC2 | 21.9% | 5.66% (active) | -0.349% (active) | 38.7% | 23.5% | 27.4% | 24.6% | 40.3% | 49.5% | 33.8%
CCCCCCCCCCCCCCCC(=O)N1CCN(C)CC1 | 73.2% | 51.1% | 88.8% | 105% | 78.7% | 68.8% | 81.7% | 88.8% | -38.1% (active) | 88.7%
COc1ccc(-c2nnc(SCC(=O)c3ccccc3)o2)cc1 | 96.3% | 90.8% | 92.5% | 96.9% | 98.1% | 97.1% | 92.8% | 88.3% | 92.8% | 106%
COc1cc(-c2nc3ccccc3[nH]2)ccc1OCc1nnc(-c2ccc(Br)cc2)o1 | 45.3% | 70.7% | 104% | 104% | 83.9% | 96.2% | 75% | 92.7% | 92.6% | 93.2%

— PubChem BioAssay (NCI)
